Test results from PubChem BioAssay AID720540 (National Center for Advancing Translational Sciences (NCATS), 2013).
The whole screen tested about 1,300 compounds, of which about 460 (35%) were called active. Inconclusive results (about 39%) are left out. This is one part of the list. A number with no mark means an inactive call. Calls follow the shape of the dose curve; as a rule, active = well fitted inhibition curve with a large enough effect; inconclusive = small, poorly fitted or top-dose-only effect; inactive = flat fitted curve, though single readings scatter.

Biological target: Protein phosphatase EYA2 (Homo sapiens) (UniProt O00167)
Sequence (O00167 whole entry, looked up): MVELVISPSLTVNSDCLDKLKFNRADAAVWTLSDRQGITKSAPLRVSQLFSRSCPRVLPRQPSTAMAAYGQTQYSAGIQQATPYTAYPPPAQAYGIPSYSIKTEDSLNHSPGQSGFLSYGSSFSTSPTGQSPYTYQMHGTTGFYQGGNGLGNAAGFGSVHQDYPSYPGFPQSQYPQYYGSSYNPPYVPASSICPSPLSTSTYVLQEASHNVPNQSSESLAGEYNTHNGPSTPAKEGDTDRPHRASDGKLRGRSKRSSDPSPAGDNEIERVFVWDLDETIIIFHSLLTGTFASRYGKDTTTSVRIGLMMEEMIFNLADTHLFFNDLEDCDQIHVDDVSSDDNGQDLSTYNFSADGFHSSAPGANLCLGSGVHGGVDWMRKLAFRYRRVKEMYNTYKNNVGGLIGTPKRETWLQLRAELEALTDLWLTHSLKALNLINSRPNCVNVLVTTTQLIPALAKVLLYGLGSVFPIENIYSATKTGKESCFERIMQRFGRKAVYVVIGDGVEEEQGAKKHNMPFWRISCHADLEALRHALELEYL
Assay: qHTS for Inhibitors of the Phosphatase Activity of Eya2: Confirmatory Assay for Cherry-picked Compounds; also: nearly all actives have a fitted effect of over 65% in size;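 as to activity change, negative = inhibition: 0% = DMSO wells and -100% = EGTA control giving full inhibition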
Conditions: purified EYA2 phosphatase activity, qHTS confirmation; series mostly up to 46.1 µM; activity change, negative = inhibition: at the top concentration
Outline: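 Eya2 (0.2 uM working solution) preincubated 10 min at room temperature with compound in pH 7.5 HEPES buffer with MgCl2, BSA, DTT. OMFP added (50 uM working solution), 10 min more; fluorescence 485/525 nm, normalized to EGTA and DMSO.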
Potency is read from the fitted curve at half-maximal effect.

Structure (SMILES)	activity change, negative = inhibition [%]	Potency
Cc1ccc(C(=O)CSc2nnc(CNc3nc(-c4ccccc4)cs3)n2C)cc1		7.57 µM (active)
Cc1cc(C)c(C#N)c(Sc2nnnn2-c2ccccc2)n1	-3.69	
CC(=O)Oc1ccc(C(=O)OCC(=O)c2c(N)n(C)c(=O)n(C)c2=O)cc1OC(C)=O		4.78 µM (active)
Cc1sc(NC(=O)C2=COCCO2)c(C(N)=O)c1C		7.57 µM (active)
Cc1ccc(Nc2c(-c3ccccn3)nc3ccc(C)cn23)cc1		4.26 µM (active)
O=C(O)CCCCCNS(=O)(=O)c1cccc2c1C(=O)c1ccccc1C2=O		6.01 µM (active)
O=[N+]([O-])c1ccc(/C=C2\C=Cc3ccccc32)cc1		4.78 µM (active)
S=C(NC1CC1)NC1CCCc2ccccc21 (stereo not given)	-11.4	
O=C(Nc1ccc(Nc2ccccc2)cc1)c1ccc(Cl)cc1[N+](=O)[O-]	-22.8	
CN1/C(=C\C=C2/SC(=S)NC2=O)C(C)(C)c2ccccc21		15.1 µM (active)
O=C(CSc1ccc(-c2ccccn2)nn1)Nc1cccc(F)c1		3.79 µM (active)
Cc1ccc(C(=O)ON=C2CCN(c3ccc([N+](=O)[O-])cc3)CC2)cc1	-23.5	
O=C(C1=C[C@H](c2ccccc2)C[C@H](OCc2ccc(CO)cc2)O1)N1CCN(Cc2ccccc2)CC1	-21.5	
O=C(Nc1ccc(S(=O)(=O)Nc2cnc3ccccc3n2)cc1)c1ccc(Cl)c([N+](=O)[O-])c1		16.9 µM (active)
O=C(O)c1c2c(nc3ccc(S(=O)(=O)N4CCC(C(=O)NC5CCCC5)CC4)cc13)CCCCC2	-12.6	
CCc1ccc(N=C2NC(=O)/C(=C/c3cc(OC)c(O)c(OC)c3)S2)cc1		19 µM (active)
O=C(Cc1ccc(F)cc1)Oc1ccc(C(=S)N2CCCC2)cc1		15.1 µM (active)
CCN(CC)c1ccc(/C=N/N2CCN(Cc3ccccc3Cl)CC2)cc1		7.57 µM (active)
COc1ccc(-c2cn3c(C)c(C(=O)NCc4ccc5c(c4)OCO5)sc3n2)cc1	-15.9	
COc1cccc(OC)c1C(=O)OCC(=O)NCC1CCCCC1	-9.42	
Cc1nc2ncccn2c1-c1csc(Nc2ccccc2)n1		3.38 µM (active)
c1ccc2c(c1)nc(Nc1ccc(N3CCCCC3)cc1)c1nncn12		16.9 µM (active)
COc1ccc(N2CCN(C(c3cccs3)C(C)NC(=O)c3ccc4c(c3)OCO4)CC2)cc1 (stereo not given)	1.89	
CC1Cc2ccccc2N1NC(=O)c1ccc(Cl)c(S(N)(=O)=O)c1 (stereo not given)	-5.79	

Structure (SMILES)	activity change, negative = inhibition [%]	Potency
O=C(CCn1c(=O)oc2ccccc21)NCc1ccc2c(c1)OCO2	-2.46	
Cc1c(CCO)c(=O)n(-c2ccccc2)n1S(=O)(=O)c1c(Cl)cc(Cl)cc1Cl		3.01 µM (active)
CCOc1ccccc1C(=O)OCC(=O)Nc1nnc(-c2ccccc2)o1		19 µM (active)
N#C/C(=C/c1ccc(OC(=O)c2ccc(Br)s2)cc1)c1nc2ccccc2[nH]1	-20.4	
COc1cc(NC(=O)c2cccs2)c(OC)cc1NC(=O)CCC(=O)Nc1ccc2ncccc2c1		1.69 µM (active)
O=S(=O)(NCCSCc1ccc(Cl)c(Cl)c1)c1ccc2c(c1)OCCO2	-18.2	
CC(=O)Oc1cccc2c1C(=O)c1c(OC(C)=O)cc(C(=O)O)cc1C2=O		16.9 µM (active)
CCOc1ccc(NC(=O)COc2ccc3c(c2)CCC3)cc1OC	-12.8	
O=C1C=CC(=O)c2c(O)c(N3CCN(CCOCCO)CC3)c(Br)c(O)c21		13.5 µM (active)
Cc1ccc(C(=O)Oc2cc(C)n(C)c(=O)c2)cc1		1.51 µM (active)
CCc1ccc(NC(=O)COC(=O)c2ccccc2OCC(=O)N(C)C)cc1	-4.47	
CCOC(=O)c1c2ccc(OCC(=O)NN)cc2n2ccccc12	-27	
C[C@](N)(Cc1ccc(O)c(O)c1)C(=O)O	-6	
CC(=O)Nc1ccc(NC(=O)COc2ncnc3ccccc23)cc1	-5.31	
Cc1[nH]c2ccc(C(=O)OC(C)C(=O)N(C)c3ccccc3)cc2c1C (stereo not given)	-28.2	
CC1CCCN(c2ccc3nc4ccccc4c(=O)n3n2)C1 (stereo not given)		13.5 µM (active)
O=C(CCN1C(=O)/C(=C\C=C\c2ccccc2)SC1=S)Nc1ccc(C(=O)O)cc1	-25.3	
COc1ccc(CC(=O)Nc2cccc(Cl)c2C)cc1S(=O)(=O)N1CCOCC1	-7.62	
COc1cc(N)c(Cl)cc1C(=O)N[C@H]1CCN(CCCOc2ccc(F)cc2)C[C@H]1OC	-13.7	
N#CC1=C(N)n2c(s/c(=C\c3cccs3)c2=O)=C(C#N)C1c1cccs1 (stereo not given)		19 µM (active)
O=C(COc1ccccc1/C=C1/NC(=O)NC1=O)Nc1ccccc1	-25.6	
Nc1ccc2nc3c(=O)[nH]c(=S)[nH]c3nc2c1		6.01 µM (active)
CNC(=O)c1cc2c(cn1)[nH]c1ccccc12	-20.3	
Cc1cccc(N2CCN(C(=O)C3COc4ccccc4O3)CC2)c1C (stereo not given)	-9.42	

Structure (SMILES)	activity change, negative = inhibition [%]	Potency
COc1ccc(N(CC(=O)Nc2nc3ccc(C)cc3s2)S(=O)(=O)c2c(C)nn(C)c2C)cc1	-25.2	
CCCOc1ccc(C2C3=C(Nc4nc(N)[nH]c(=O)c42)c2ccccc2C3=O)cc1 (stereo not given)		3.38 µM (active)
Cc1cc(/C=C2\C(=N)N3N=C(CC(=O)N4CCOCC4)SC3=NC2=O)c(C)n1Cc1ccccc1	-27.6	
Cn1ccc2c(N3CCCC3)cc3c(c21)C1CCC3C1 (stereo not given)		21.3 µM (active)
CN1/C(=C\C(=S)NC(=O)c2ccccc2Cl)C(C)(C)c2ccccc21		16.9 µM (active)
CCOc1cccc(CN2CCC(CCC(=O)NC3CC3)CC2)c1O	-6.6	
CCOc1ccc(Nc2cc3n(c(=O)n2)CCc2cc(OC)c(OC)cc2-3)cc1		6.75 µM (active)
CN(C)C1=C2C=CC=CC2/C(=C2/C=Cc3ccccc32)C=C1 (stereo not given)		8.49 µM (active)
Cc1nc(-n2[nH]c3c(c2=O)CCCC3)[nH]c(=O)c1Cc1ccccc1		19 µM (active)
CN(C)c1ccc(Sc2ccc3nc(N)nc(N)c3c2)cc1		6.75 µM (active)
COc1ccc(CN(CCN(C)C)c2ccccn2)cc1	-3.21	
O=C(CSc1nnc(CNC(=O)c2ccccc2)o1)Nc1nccs1	-23.7	
CCC(C)c1ccc2oc(-c3ccc(NC(=O)c4ncn[nH]4)cc3)nc2c1 (stereo not given)		15.1 µM (active)
Cc1cc(Br)c(NC(=O)c2ccccc2[N+](=O)[O-])cc1C	-9.39	
COc1ccccc1NC(=O)c1ccc(NC(=O)Cc2n[nH]c(=O)c3ccccc23)cc1	-15.9	
CC1C(c2ccccc2)=Nn2c(=O)n(-c3ccccc3)c(=O)n21 (stereo not given)	-2.7	
Cc1c(C(=O)O)c(O)cc2c1C(=O)c1c(O)c([C@H]3O[C@H](CO)[C@@H](O)[C@H](O)[C@H]3O)c(O)c(O)c1C2=O		16.9 µM (active)
COc1cccc(NC(=O)c2ccc3c(c2)CCN3S(C)(=O)=O)c1	-14.2	
O=C1N=c2ccccc2=C1c1sc(Nc2cccc(O)c2)nc1O	-24.2	
O=C(c1cccs1)N1CCC(c2nc3c(nnn3Cc3cccc(Cl)c3)c(=O)[nH]2)CC1		10.7 µM (active)
O=C(C1=C(O)C(=O)N(c2nc3ccc(Cl)cc3s2)C1c1ccco1)c1ccco1 (stereo not given)		16.9 µM (active)
COc1ccc(Nc2nc(C(C)(C)C)nc3c2nnn3Cc2ccccc2Cl)cc1OC	-23.1	
COCCNC(=O)CCC(=O)NNc1nc2ccccc2c2nc(-c3ccccc3)nn12	-27	
CC(C)c1cccc(-c2ccc3c(c2)S(=O)(=O)c2cccc(C(=O)O)c2C3=O)c1		21.3 µM (active)

Structure (SMILES)	activity change, negative = inhibition [%]	Potency
Cc1ccc(NC(=O)c2cc3c(CO)cnc(C)c3oc2=Nc2cccc(C(N)=O)c2)cc1	-28.9	
Cc1ccccc1C(=O)NC(=S)Nc1ccccc1N1CCCC1		13.5 µM (active)
O=C(Nc1ccccc1Cl)N1CCN(c2ccc3nnc(-c4ccccc4)n3n2)CC1		6.75 µM (active)
COc1ccc(NC(=O)COc2cccc3c2CCN(C)C3=O)c(OC)c1		12 µM (active)
NC(N)=Nc1nc2cc([N+](=O)[O-])ccc2o1	-25	
N#Cc1c(N)n(-c2cccc(C(=O)O)c2)c2nc3ccccc3nc12		16.9 µM (active)
O=C(Nc1ccccc1)C1=C(c2ccccc2)S(=O)(=O)CCS1(=O)=O		13.5 µM (active)
Clc1cccc(-c2ccc(CNCc3ccccn3)o2)c1		19 µM (active)
CC(C)S(=O)(=O)c1cnc(-c2ccccn2)nc1N		16.9 µM (active)
Cc1ccc2c(/C=C/c3ccc(N(C)C)cc3)c(C)cnc2c1		8.49 µM (active)
COc1ccc(CCn2c(=N)c(C(=O)NCc3ccco3)cc3c(=O)n4ccccc4nc32)cc1OC		15.1 µM (active)
Clc1ccc(-n2nnnc2-c2cnc3ccccc3c2-c2ccccc2)cc1	-27.9	
CC(NC(=O)c1cc2c(s1)CS(=O)(=O)C2)c1ccccc1 (stereo not given)	-5.13	
O=C(Nc1ccccc1)C(Cl)C(=O)c1ccccc1 (stereo not given)	-13.8	
COc1ccc(/C=N/N2CCN(Cc3ccc(C)cc3)CC2)cc1Br		15.1 µM (active)
O=C(O)c1cccc(Nc2nc(-c3ccccc3)nc3ccccc23)c1		9.53 µM (active)
Cc1ccc(CNC(=O)c2ccc(-n3cccc3)cc2)cc1	-19.7	
COc1cc(CNCc2ccc(OC)cc2OC)cc(OC)c1	-15.2	
COC(=O)c1ccc(C23CC4(C2)[C@H](CN(CC2CCCCC2)[C@@H]4c2ccccc2)C3c2ccc(Cl)nc2)cc1 (stereo not given in full)	-20.7	
COc1ccc(C(=O)Nc2cc(OC)c(NC(=O)Nc3ccccc3)cc2OC)cc1	-25.1	
CN(C)c1ccc(/C=C2\C=Cc3ccccc32)cc1		6.01 µM (active)
CC(=O)Nc1ccc(S(=O)(=O)Nc2cccc3cccnc23)cc1		4.78 µM (active)
Cc1cccc(NC2=C(NCCO)C(=O)c3ccccc3C2=O)c1		16.9 µM (active)
